± gives the standard deviation of the averaged measurements.
What follows are compounds tested on IL-6-GFP PC-9 (assay: cell viability (CCK-8 OD) relative to DMSO control (fraction of control); higher = more viable cells). Settings: compound concentration: 10 uM; treatment time: 48 h.
Procedure, shortened: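 Compounds from a purchased library of 510 were each tested at a final 10 μM for 48 h on PC-9 and PC-9GR lung cancer cells plated at 3000 cells/well in 96-well plates. These cells overexpressed IL-6-GFP from a lentiviral construct. Viability came from CCK-8 absorbance, given as the optical density of each well over that of the vehicle control well, across independent replicates numbering two.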
Work on `O=C(O)CCCc1ccc(N(CCCl)CCCl)cc1` [Chloroambucil] yielded a cell viability of 0.97 ± 0.18. With `Cn1cc(C2=C(c3cn(C4CCN(Cc5ccccn5)CC4)c4ccccc34)C(=O)NC2=O)c2ccccc21` the cell viability was 1.09 ± 0.16. For `CCC1(O)C(=O)OCc2c1cc1n(c2=O)Cc2cc3ccccc3nc2-1` (configuration not stated) [Camptothecin], the cell viability was 0.364 ± 0.036. `O=C(O)C1C2CCC(O2)C1C(=O)[O][Na]` (configuration not stated) [Sodium Demethylcantharidate] was tested, and the cell viability was 1.31 ± 0.083. `CCC1=CC2CN3CCc4c([nH]c5ccccc45)C(C(=O)OC)(C2)C13` (configuration not stated) [Catharanthine] showed a cell viability of 1.1 ± 0.1. Work on `CN(C)NC(=O)CCC(=O)O` [Daminozide] yielded a cell viability of 1.28 ± 0.05. In the case of `C=CCN1CC(C(=O)N(CCCN(C)C)C(=O)NCC)CC2c3cccc4[nH]cc(c34)CC21` (configuration not stated) [Cabergoline], the cell viability is reported as 1.05 ± 0.21. Work on `CC12CCC3C(CCC4=C(O)C(=O)CCC43C)C1CCC2=O` (configuration not stated) [Formestane] yielded a cell viability of 0.466 ± 0.055. `O=C(O)c1nn(Cc2ccc(Cl)cc2Cl)c2ccccc12` [Lonidamine] showed a cell viability of 1.19 ± 0.13. `O=c1c2ccccc2[se]n1-c1ccccc1` [Ebselen] was tested, and the cell viability was 1.36 ± 0.22. `Cl.Cn1c(CCCC(=O)O)nc2cc(N(CCCl)CCCl)ccc21` [Bendamustine HCl] was tested, and the cell viability was 1.2 ± 0.11. `CC(C)(C)NCC(O)c1ccccc1Cl.Cl` (configuration not stated) [Tulobuterol hydrochloride] was tested, and the cell viability was 1.08 ± 0.15. Work on `Cc1c(N)nc(C(CC(N)=O)NCC(N)C(N)=O)nc1C(=O)NC(C(=O)NC(C)C(O)C(C)C(=O)NC(C(=O)NCCc1nc(-c2nc(C(=O)NCCC[S+](C)C)cs2)cs1)C(C)O)C(OC1OC(CO)C(O)C(O)C1OC1OC(CO)C(O)C(OC(N)=O)C1O)c1c[nH]cn1.O=S(=O)([O-])O` (configuration not stated) [Bleomycin sulfate] yielded a cell viability of 0.473 ± 0.051. For `Cc1cccc(C(C)c2c[nH]cn2)c1C.Cl` (configuration not stated) [Medetomidine HCl], the cell viability was 1.09 ± 0.011. `CC(C)[N+](C)(CCC(C(N)=O)(c1ccccc1)c1ccccc1)C(C)C.[I-]` [Isopropamide Iodide] showed a cell viability of 0.841 ± 0.16. `COC1=CC2C3Cc4ccc(OC)c(O)c4C2(CCN3C)CC1=O.Cl` (configuration not stated) [Sinomenine hydrochloride] showed a cell viability of 1.28 ± 0.086. Compound `COc1cc2c(cc1O)CC1c3c(cc(O)c(OC)c3-2)CCN1C` (configuration not stated) [Boldine] has a cell viability of 1.05 ± 0.11. In the case of `CCC1(O)C(=O)OCc2c1cc1n(c2=O)Cc2c-1nc1ccccc1c2CCNC(C)C.Cl` (configuration not stated) [Belotecan (CKD-602) hydrochloride], the cell viability is reported as 0.349 ± 0.055. Work on `CC(C)C12OC1C1OC13C1(C)CCC4=C(COC4=O)C1CC1OC13C2O` (configuration not stated) [Triptolide (PG490)] yielded a cell viability of 0.447 ± 0.12. Work on `COc1cc2c(c(OC)c1OC)-c1ccc(OC)c(=O)cc1C(NC(C)=O)CC2` (configuration not stated) [Colchicine] yielded a cell viability of 0.686 ± 0.078. In the case of `COC(=O)CC(O)(CCC(C)(C)O)C(=O)OC1C(OC)=CC23CCCN2CCc2cc4c(cc2C13)OCO4` (configuration not stated) [Harringtonine], the cell viability is reported as 0.323 ± 0.058. With `CC1CCC2N(C1)CC1C3CC4C(CC(O)C5CC(O)CCC54C)C3CCC1C2(C)O` (configuration not stated) [Peimine] the cell viability was 1.211 ± 0.0049. Work on `CC(C)C12OC1C1OC13C1(C)CCC4=C(COC4=O)C1CC1OC13C2=O` (configuration not stated) [Triptonide] yielded a cell viability of 0.467 ± 0.063. In the case of `NC(Cc1ccc(N(CCCl)CCCl)cc1)C(=O)O` (configuration not stated) [Melphalan], the cell viability is reported as 0.891 ± 0.076. Compound `COC1=CC2C3Cc4ccc(OC)c(O)c4C2(CCN3C)CC1=O` (configuration not stated) [Sinomenine] has a cell viability of 1.19 ± 0.097. In the case of `O.O=P1(N(CCCl)CCCl)NCCCO1` (configuration not stated) [Cyclophosphamide Monohydrate], the cell viability is reported as 1.2 ± 0.029. With `O=P1(NCCCl)OCCCN1CCCl` (configuration not stated) [Ifosfamide] the cell viability was 0.8 ± 0.02. `Cn1c(CCCC(=O)O)nc2cc(N(CCCl)CCCl)ccc21` [Bendamustine] showed a cell viability of 1.02 ± 0.18. `c1ccc2c(c1)Sc1ccccc1N2CC1CN2CCC1CC2` (configuration not stated) [Mequitazine] gave a cell viability of 1.01 ± 0.021. `CC1CC(=O)CC2CCC3C4CCC(O)C4(C)CCC3C12C` (configuration not stated) [Mesterolone] gave a cell viability of 1.21 ± 0.12. `COc1cc(C2c3cc4c(cc3C(O)C3COC(=O)C23)OCO4)cc(OC)c1OC` (configuration not stated) [Picropodophyllin (PPP)] showed a cell viability of 0.603 ± 0.07. `CC12CCC3c4ccc(OC(=O)N(CCCl)CCCl)cc4CCC3C1CCC2OP(=O)([O-])[O-].[Na+].[Na+]` (configuration not stated) [Estramustine phosphate sodium] gave a cell viability of 1.01 ± 0.25.
